# Measurements taken from the supplement of paper PMC10849652.
# Targets with a hit are over-represented here; the source holds about 8,800 in all. About 0.5% of all pairs of compound and target were hits. Unmarked numbers belong to inactive results.
# Experiments:
# Assay in all cases: log2 fold change, soluble protein after heating vs DMSO (PISA); higher = thermal stabilisation; K562 lysate, 10 uM; active = over 0.2 and 3.5 SD of the protein, either way, in both replicates (recomputed)
# nilotinib = compound: Cc1cn(-c2cc(NC(=O)c3ccc(C)c(Nc4nccc(-c5cccnc5)n4)c3)cc(C(F)(F)F)c2)cn1 [nilotinib]
# In short: (§1)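 Values give the log-two fold change in thermal stability against solvent controls, from duplicates. Crude K562 extract at 1 mg/mL protein, made by dounce homogenisation in PBS pH 7.4 with 1 mM MgCl2, was treated with 10 μM compound for 30 min. After 3 min heating across 48°C-58°C, aliquots were pooled, adjusted to 0.5% NP-40 at 4°C and centrifuged at 21,000xg for 90 min. The supernatant was measured by TMTpro 16plex LC-MS/MS with channel sums equalised.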
# [1] = compound: Cc1nc(Nc2n[nH]c3c2CN(C(=O)N[C@H](CN(C)C)c2ccccc2)C3(C)C)c2sccc2n1
# In short: as §1
# dasatinib = compound: Cc1nc(Nc2ncc(C(=O)Nc3c(C)cccc3Cl)s2)cc(N2CCN(CCO)CC2)n1 [dasatinib]
# In short: as §1
# [2] = compound: Cc1ncc(-c2ccnc(Nc3ccc(S(C)(=O)=O)cc3)n2)n1C(C)C
# In short: as §1
# [3] = compound: Cn1cc(-c2ccc3c(c2)CCN3C(=O)Cc2cccc(C(F)(F)F)c2)c2c(N)ncnc21
# In short: as §1
# quisinostat = compound: Cn1cc(CNCC2CCN(c3ncc(C(=O)NO)cn3)CC2)c2ccccc21 [quisinostat]
# In short: as §1
# tipifarnib = compound: Cn1cncc1[C@@](N)(c1ccc(Cl)cc1)c1ccc2c(c1)c(-c1cccc(Cl)c1)cc(=O)n2C [tipifarnib]
# In short: as §1
# [4] = compound: NC(=O)Nc1cc(-c2cccc(F)c2)sc1C(=O)N[C@H]1CCCNC1
# In short: as §1
# [5] = compound: NC(=O)c1cnc(N[C@@H]2CCCC[C@@H]2N)nc1Nc1cccc(-n2nccn2)c1
# In short: as §1
# [6] = compound: NC1(c2ccc(-c3nc4ccn5c(=O)[nH]nc5c4cc3-c3ccccc3)cc2)CCC1
# In short: as §1
# [7] = compound: NCC(=O)Nc1ccc(-n2nc(C(F)(F)F)cc2-c2ccc3c(ccc4ccccc43)c2)cc1
# In short: as §1
# vorinostat = compound: O=C(CCCCCCC(=O)Nc1ccccc1)NO [vorinostat]
# In short: as §1
# silmitasertib = compound: O=C(O)c1ccc2c(c1)nc(Nc1cccc(Cl)c1)c1ccncc12 [silmitasertib]
# In short: as §1
# [8] = compound: O=C1NC(=O)C(c2cnc3ccccn23)=C1c1cn2c3c(cc(F)cc13)CN(C(=O)N1CCCCC1)CC2
# In short: as §1
# entospletinib = compound: c1cn2cc(-c3ccc4cn[nH]c4c3)nc(Nc3ccc(N4CCOCC4)cc3)c2n1 [entospletinib]
# In short: as §1
# Chain of UniProt Q9P2J5 (Q9P2J5 whole entry, looked up): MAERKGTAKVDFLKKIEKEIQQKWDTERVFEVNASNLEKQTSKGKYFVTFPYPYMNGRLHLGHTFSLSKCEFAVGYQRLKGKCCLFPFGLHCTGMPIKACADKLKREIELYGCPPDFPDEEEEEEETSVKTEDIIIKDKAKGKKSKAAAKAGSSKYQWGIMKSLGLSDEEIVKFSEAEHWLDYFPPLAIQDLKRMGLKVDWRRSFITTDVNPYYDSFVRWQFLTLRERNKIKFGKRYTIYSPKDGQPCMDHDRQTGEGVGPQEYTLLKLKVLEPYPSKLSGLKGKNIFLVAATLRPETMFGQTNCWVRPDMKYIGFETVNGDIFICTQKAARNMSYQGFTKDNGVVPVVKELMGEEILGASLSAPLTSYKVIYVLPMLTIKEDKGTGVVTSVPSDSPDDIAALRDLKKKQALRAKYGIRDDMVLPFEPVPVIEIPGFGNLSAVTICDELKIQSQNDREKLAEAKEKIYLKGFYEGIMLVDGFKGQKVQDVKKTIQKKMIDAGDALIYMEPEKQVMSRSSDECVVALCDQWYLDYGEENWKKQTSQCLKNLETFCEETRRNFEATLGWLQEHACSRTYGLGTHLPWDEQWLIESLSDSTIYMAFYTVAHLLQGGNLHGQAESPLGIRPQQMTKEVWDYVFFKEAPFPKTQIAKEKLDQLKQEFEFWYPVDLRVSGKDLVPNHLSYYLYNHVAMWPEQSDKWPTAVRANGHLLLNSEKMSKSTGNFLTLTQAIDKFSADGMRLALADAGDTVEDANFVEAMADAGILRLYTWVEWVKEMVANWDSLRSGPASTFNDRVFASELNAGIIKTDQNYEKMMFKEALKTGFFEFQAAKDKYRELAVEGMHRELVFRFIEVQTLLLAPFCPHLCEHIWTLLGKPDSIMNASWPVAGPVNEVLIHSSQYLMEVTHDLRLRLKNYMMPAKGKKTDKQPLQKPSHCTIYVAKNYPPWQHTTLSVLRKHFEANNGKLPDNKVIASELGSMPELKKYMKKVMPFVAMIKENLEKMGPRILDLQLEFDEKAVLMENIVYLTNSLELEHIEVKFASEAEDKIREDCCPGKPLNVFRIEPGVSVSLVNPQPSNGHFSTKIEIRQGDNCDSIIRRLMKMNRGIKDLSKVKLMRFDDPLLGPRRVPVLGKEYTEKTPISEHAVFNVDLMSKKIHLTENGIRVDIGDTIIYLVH
# Chain of UniProt Q7Z4S6 (Q7Z4S6 whole entry, looked up): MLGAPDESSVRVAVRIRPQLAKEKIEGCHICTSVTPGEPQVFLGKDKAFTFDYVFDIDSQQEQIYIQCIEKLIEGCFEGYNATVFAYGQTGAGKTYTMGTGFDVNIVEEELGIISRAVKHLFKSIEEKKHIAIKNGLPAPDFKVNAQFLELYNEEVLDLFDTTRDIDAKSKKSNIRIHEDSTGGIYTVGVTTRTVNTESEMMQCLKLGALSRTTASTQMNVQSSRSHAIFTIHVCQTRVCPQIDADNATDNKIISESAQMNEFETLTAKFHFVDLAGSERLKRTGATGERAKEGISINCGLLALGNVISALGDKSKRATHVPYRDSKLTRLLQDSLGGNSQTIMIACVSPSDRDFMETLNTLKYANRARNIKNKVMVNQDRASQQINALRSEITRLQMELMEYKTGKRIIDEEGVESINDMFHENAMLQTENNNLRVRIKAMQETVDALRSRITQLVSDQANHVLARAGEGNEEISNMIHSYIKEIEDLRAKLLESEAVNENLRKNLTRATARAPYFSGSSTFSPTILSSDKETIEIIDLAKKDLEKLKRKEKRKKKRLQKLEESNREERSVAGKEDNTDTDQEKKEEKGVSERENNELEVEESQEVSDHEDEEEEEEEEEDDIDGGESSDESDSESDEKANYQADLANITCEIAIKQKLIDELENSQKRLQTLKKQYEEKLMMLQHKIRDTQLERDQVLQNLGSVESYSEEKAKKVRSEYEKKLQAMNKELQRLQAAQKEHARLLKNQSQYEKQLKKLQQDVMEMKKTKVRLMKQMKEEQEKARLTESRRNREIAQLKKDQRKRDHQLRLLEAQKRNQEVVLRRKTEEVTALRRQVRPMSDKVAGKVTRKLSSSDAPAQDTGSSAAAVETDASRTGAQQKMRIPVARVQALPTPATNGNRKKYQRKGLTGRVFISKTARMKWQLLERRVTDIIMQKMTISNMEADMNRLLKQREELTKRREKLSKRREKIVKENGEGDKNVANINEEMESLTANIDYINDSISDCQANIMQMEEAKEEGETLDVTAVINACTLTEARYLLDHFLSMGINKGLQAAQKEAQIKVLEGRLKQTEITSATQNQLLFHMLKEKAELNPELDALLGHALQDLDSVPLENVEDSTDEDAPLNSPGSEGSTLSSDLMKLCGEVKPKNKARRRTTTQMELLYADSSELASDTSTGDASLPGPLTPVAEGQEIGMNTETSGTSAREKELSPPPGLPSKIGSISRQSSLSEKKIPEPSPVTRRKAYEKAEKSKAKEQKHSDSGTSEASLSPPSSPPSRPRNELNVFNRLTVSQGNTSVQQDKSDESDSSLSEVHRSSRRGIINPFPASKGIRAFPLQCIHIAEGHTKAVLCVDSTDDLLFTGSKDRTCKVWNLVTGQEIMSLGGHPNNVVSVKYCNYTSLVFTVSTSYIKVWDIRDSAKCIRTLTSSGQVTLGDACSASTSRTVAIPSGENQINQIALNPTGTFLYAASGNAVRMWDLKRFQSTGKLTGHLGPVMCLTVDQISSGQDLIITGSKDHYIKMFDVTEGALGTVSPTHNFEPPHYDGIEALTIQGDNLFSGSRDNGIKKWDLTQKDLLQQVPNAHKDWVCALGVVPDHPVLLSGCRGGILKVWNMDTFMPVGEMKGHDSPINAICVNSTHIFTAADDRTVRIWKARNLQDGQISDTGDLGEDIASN
# Chain of UniProt O00139 (O00139 whole entry, looked up): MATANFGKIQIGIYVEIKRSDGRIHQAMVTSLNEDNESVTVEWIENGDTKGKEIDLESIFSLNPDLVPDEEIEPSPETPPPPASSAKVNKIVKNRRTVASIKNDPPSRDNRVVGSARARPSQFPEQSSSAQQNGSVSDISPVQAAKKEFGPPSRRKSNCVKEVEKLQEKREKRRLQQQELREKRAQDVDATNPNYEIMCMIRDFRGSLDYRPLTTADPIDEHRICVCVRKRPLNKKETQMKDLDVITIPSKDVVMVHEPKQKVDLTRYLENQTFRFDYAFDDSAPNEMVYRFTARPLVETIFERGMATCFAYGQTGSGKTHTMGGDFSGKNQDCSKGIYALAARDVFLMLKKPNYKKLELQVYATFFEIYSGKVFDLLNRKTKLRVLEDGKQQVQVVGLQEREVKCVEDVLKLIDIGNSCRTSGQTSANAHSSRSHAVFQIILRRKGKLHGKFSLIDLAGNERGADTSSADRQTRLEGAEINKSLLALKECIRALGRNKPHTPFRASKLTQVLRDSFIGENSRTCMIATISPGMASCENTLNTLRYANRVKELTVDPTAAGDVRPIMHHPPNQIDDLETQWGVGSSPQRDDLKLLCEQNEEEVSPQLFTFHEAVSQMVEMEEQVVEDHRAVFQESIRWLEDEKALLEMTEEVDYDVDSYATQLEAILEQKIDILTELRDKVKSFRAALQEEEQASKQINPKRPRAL
# Chain of UniProt O95239 (O95239 whole entry, looked up): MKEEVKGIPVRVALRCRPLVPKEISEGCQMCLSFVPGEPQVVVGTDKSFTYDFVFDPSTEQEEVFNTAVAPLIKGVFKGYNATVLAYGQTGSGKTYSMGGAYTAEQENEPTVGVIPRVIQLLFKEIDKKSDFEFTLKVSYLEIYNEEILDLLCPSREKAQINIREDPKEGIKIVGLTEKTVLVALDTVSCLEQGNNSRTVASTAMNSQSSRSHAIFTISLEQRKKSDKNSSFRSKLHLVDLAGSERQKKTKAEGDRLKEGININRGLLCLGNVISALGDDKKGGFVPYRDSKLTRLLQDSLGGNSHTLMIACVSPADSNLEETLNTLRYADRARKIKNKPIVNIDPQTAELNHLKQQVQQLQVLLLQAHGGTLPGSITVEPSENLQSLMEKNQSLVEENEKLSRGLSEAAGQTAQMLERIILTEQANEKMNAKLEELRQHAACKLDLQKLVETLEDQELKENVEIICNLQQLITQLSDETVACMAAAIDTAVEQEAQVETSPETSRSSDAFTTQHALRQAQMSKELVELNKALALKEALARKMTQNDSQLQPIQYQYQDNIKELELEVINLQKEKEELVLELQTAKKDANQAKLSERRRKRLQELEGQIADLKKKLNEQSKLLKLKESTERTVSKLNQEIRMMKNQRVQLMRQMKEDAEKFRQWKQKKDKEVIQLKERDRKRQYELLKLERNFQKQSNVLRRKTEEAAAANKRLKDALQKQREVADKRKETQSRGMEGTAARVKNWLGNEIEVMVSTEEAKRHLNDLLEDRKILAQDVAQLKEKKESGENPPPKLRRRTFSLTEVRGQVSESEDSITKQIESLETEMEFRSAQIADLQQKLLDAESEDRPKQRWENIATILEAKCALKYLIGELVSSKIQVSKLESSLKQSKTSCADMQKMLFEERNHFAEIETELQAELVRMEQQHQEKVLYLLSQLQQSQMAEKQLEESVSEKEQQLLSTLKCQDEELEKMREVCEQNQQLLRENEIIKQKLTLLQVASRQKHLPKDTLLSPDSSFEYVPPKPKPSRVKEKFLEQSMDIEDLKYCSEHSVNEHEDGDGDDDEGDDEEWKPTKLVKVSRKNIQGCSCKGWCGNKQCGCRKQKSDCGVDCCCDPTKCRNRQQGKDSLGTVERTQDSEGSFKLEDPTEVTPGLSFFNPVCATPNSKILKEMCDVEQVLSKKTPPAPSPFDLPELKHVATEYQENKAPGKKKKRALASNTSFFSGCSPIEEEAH
# Chain of UniProt Q68D91 (Q68D91 whole entry, looked up): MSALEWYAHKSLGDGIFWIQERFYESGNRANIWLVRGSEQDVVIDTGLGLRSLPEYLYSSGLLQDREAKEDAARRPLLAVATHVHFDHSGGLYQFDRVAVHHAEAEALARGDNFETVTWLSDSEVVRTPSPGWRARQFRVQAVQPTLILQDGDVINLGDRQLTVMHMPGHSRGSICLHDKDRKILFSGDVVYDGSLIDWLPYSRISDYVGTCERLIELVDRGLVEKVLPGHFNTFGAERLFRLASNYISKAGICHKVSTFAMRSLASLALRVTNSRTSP
Target,log2 fold change (nilotinib),log2 fold change [1],log2 fold change (dasatinib),log2 fold change [2],log2 fold change [3],log2 fold change (quisinostat),log2 fold change (tipifarnib),log2 fold change [4],log2 fold change [5],log2 fold change [6],log2 fold change [7],log2 fold change (vorinostat),log2 fold change (silmitasertib),log2 fold change [8],log2 fold change (entospletinib)
KPNA4 (UniProt O00629),-0.013,0.006,0.063,0.018,0.003,-0.088,-0.033,-0.012,0,-0.058,0.006,0.047,0.024,0.02,0.021
KIF11 (UniProt P52732),-0.016,0.003,-0.021,-0.018,0.034,-0.022,-0.007,0.006,0,0,-0.013,-0.252 (active),0.016,-0.033,0.001
LLGL1 (UniProt Q15334),0,0.149,-0.011,0.052,0.016,-0.046,-0.077,0.159,0.053,0.075,0.078,-0.524 (active),0.077,-0.046,0.042
KNSTRN (UniProt Q9Y448),0.012,0.03,-0.048,-0.071,-0.005,0.165,0.033,-0.02,-0.002,-0.01,-0.018,-0.054,0,0.057,0.02
LIMS1 isoform 3 (UniProt P48059),0.076,0.035,0.017,0.104,0.018,0.255 (active),0.002,-0.065,-0.007,0.001,-0.022,0.049,0.013,0.054,-0.016
KMT2A isoform 3 (UniProt Q03164),0.098,-0.428 (active),0.017,0.154,0.056,-0.156,-0.178,0.032,0.133,-0.037,0.046,0.101,0.012,0.066,-0.034
LAS1L (UniProt Q9Y4W2),-0.019,0.008,0.025,0.029,-0.019,-0.083,-0.013,0.033,0.044,-0.024,-0.008,-0.397 (active),0.01,-0.018,-0.075
MAD2L2 (UniProt Q9UI95),0.031,-0.029,-0.064,0.006,-0.035,-0.231,-0.015,0.064,0.117,-0.065,0.075,-0.348 (active),-0.006,-0.02,0.017
LPIN1 isoform 7 (UniProt Q14693),-0.032,0.026,-0.107,0.182,0.028,-0.032,-0.104,0.035,-0.04,0.003,0.052,-0.489 (active),-0.014,0.004,-0.193
MINK1 (UniProt Q8N4C8),-0.227,-0.206,-0.077,0.199,-0.016,-0.062,0.289,0.782 (active),-0.023,0.02,-0.02,-0.205,-0.109,0.043,0.182
KIF4B (UniProt Q2VIQ3),-0.016,0.034,-0.013,0.049,0.096,-0.08,-0.009,0.037,0.045,-0.078,-0.035,-0.506 (active),0.027,-0.02,0
KIF4A (UniProt O95239),-0.02,0.029,-0.011,0.014,0.037,-0.104,0.017,0.042,-0.014,0.014,-0.017,-0.445 (active),0.017,0.013,0.001
LAP3 (UniProt P28838),0.045,-0.006,-0.047,0.016,-0.123,-0.192,-0.008,0.049,0.009,-0.137,0.048,0.082,-0.104,0.104,-0.008
MBLAC2 (UniProt Q68D91),0.028,-0.076,-0.003,-0.126,0.059,0.026,0.08,0,-0.005,0.005,-0.1,0.084,-0.015,-0.074,-0.011
KIF2A isoform 4 (UniProt O00139),0.021,-0.015,-0.022,-0.02,0.042,-0.005,0.015,0.021,0.017,0.006,-0.018,-0.518 (active),0.044,-0.015,-0.006
LIG4 (UniProt P49917),0.02,-0.072,0.018,-0.008,-0.026,-0.085,0.038,0.066,-0.045,-0.005,-0.041,-0.368,0.107,-0.039,0.062
LARS (UniProt Q9P2J5),0.012,0.003,-0.065,-0.012,0.038,-0.005,-0.006,0.034,0,-0.024,-0.021,-0.399 (active),0.052,-0.003,0.012
KIF21A isoform 5 (UniProt Q7Z4S6),0.011,0.036,0.001,0,0.001,-0.011,-0.048,0.048,-0.009,-0.028,0.005,-0.239 (active),-0.004,0.007,-0.058
KLC4 isoform 3 (UniProt Q9NSK0),-0.023,0.047,-0.013,0.089,0.048,-0.018,-0.015,0.01,0.021,-0.003,0.01,-0.557 (active),0.009,-0.041,-0.006
KIFC1 (UniProt Q9BW19),-0.008,0.003,-0.031,-0.002,0.034,-0.055,0.006,0.001,-0.024,-0.025,0.02,-0.898 (active),0.03,-0.04,-0.002
MAPK1 (UniProt P28482),-0.042,0.205,-0.014,0.091,-0.01,0.07,0.011,0.01,0.088,0.003,-0.027,0.039,0.042,-0.005,-0.039
